Assay outcomes: PubChem, several laboratories
PP1 counter = counter-screen for PP5 inhibitors: inhibitors of human PP1-alpha; purified PP1alpha, OMFP fluorescence; inhibition, % at 6.7 µM; P62136; actives 0.9% (n = 320,000);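 active = inhibition above the mean inhibition of all tested compounds plus 3 SD, computed separately for each screening campaign, cut at about 15% in these data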
Target sequence (P62136 whole entry, looked up): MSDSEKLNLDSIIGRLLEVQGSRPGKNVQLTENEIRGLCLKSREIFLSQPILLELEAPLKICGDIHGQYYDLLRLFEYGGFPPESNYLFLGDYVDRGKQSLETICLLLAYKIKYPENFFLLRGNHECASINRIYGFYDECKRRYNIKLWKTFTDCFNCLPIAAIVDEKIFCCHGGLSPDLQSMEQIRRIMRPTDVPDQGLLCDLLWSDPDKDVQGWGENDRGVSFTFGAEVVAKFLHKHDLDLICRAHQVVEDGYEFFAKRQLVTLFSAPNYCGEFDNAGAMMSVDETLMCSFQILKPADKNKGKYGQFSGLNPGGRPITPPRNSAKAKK
CSC inhib = blocks cancer stem cells. inhibition, % at 7.5 µM. cancer stem cell-like cells viability, luminescence. actives 1.1% (n = 300,000). AID 2717; in the data active = inhibition above about 75%; inconclusive = no clear call, values can overlap the other calls; tested in HMLE shEcad cells
ALR inh = inhibitors of human sulfhydryl oxidase ALR. actives 3.8% (n = 290,000). inhibition, % (concentration not given with the values). purified ALR, DTT oxidation, H2O2 HRP-luminol luminescence. AID 485317;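 active = mean replicate inhibition above about 79%, with every replicate also reaching it, limit read from the data; inconclusive = only one of the two criteria met; inactive = mean below limit and not every replicate reaching it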
Target sequence (P55789 whole entry, looked up): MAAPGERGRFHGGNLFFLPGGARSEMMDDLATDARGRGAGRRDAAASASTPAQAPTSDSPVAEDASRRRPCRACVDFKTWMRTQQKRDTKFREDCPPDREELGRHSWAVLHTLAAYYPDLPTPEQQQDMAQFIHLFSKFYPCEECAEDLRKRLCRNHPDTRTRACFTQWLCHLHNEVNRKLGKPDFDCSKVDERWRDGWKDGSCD
PP5 inh = PP5 (human) phosphatase inhibition. inhibition, % at 6.7 µM. purified PP5c, OMFP substrate fluorescence. AID 1987. actives 0.18% (n = 320,000);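 active = inhibition above the campaign's mean inhibition across all tested compounds plus 3 SD, cut at about 9.5% in these data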;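 note: 0% = DMSO only and 100% = 100 µM cantharidin control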
Calb FLC = affects C. albicans growth with fluconazole | C. albicans CaCi-2 (fluconazole-resistant clinical isolate) + fluconazole, Alamar Blue growth, 48 h | actives 0.57% (n = 300,000) | growth inhibition, % (no concentration beside the values);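 active = growth inhibition above about 58% in most replicates, limit read from the data, passing the limit was not always enough; inconclusive = exactly half the replicates above a set limit; inactive = most replicates below a set limit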;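 note: all wells also contain fluconazole at 8 µg/ml as a sub-toxic cotreatment; 0% = median of DMSO wells and 100% = median of geldanamycin control wells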
An asterisk follows results filed as active; u = inconclusive; x = no result given; ! = not confirmed by another sample. Only some compounds are listed: those with a hit (about 5.4% of all), similar ones and a draw of the others.

SMILES	PP1 counter	CSC inhib	ALR inh	PP5 inh	Calb FLC
CCCCn1c(N)c(N(CCOC)C(=O)c2ccc(-c3cccc(C(F)(F)F)c3)o2)c(=O)[nH]c1=O	-3	4	-3	1	3
COc1ccc(-c2nc(CS(=O)CC(=O)NCc3ccco3)c(C)o2)cc1 (stereo not given)	0	-12	99*	0	6
CN(Cc1ccon1)C(=O)CCc1nnc(Cc2ccc(-c3ccccc3)cc2)o1	1	-3	-2	1	-4
COc1cc2sc3cc(NCCCN4CCOCC4)ccc3c(=O)c2cc1OC	x	9	99*	x	x
CC(=O)Nc1cc(NC(C)=O)c2nc(N)sc2c1	-3	-18	-10	-2	1
CCOC(=O)CC(NC(=O)c1cccs1)c1ccc(C)cc1 (stereo not given)	4	12	-7	1	9
C/C(O)=C\c1nc2ccccc2oc1=O	0	27	95*	3	0
CCCNC(=O)CS(=O)Cc1nc(-c2cccc(OC)c2)oc1C (stereo not given)	2	-14	99*	0	0
CC/C=C\C/C=C\C/C=C\CCCCCCCC(=O)O	1	9	20	0	x
Cc1[nH]c2ccccc2c1/C=N\NC(=O)c1ccco1	x	7	58	x	-16
CC/C(=C(\c1ccccc1)c1ccc(OCCN(C)C)cc1)c1ccccc1	17*!	99*	-14	3	x
Cc1cccn2c(/C=N/OCc3cccc(F)c3)c(-c3ccc(Cl)cc3)nc12	4	85*	x	2	1
S=C(c1cn(CCOc2ccccc2)c2ccccc12)N1CCCC1	1	-2	x	-2	-1
CCCCC(=O)/C=C/n1c(=S)oc2ccccc21	-4	16	53	-1	-5
CCOC(=O)CSc1nnc(NCC(=O)OC(C)C)c(=O)[nH]1	-4	-2	97*	-1	-2
CCN(CC)c1ccc(NC(=O)c2cccc(F)c2)c(C)c1	3	45	99*	0	-2
O=C(O)c1ccc2c(c1)[C@@H]1C=CC[C@@H]1[C@H](c1ccccn1)N2	8	-26	x	0	110*
COc1ccc(OC)c(C2CC(=O)N3CN(c4ccccc4F)CSC3=C2C#N)c1 (stereo not given)	-1	-5	79*	3	-1
CCOP(=O)(OCC)C(Nc1cccc([N+](=O)[O-])c1)c1ccc(OC)cc1 (stereo not given)	-3	-7	-2	2	-3
CCCC(=O)NCCc1cc2c(C)ccc(C)c2[nH]c1=O	-3	0	2	1	7
COCCNC(=S)N/N=C(\C)CCc1ccc2c(c1)OCO2	-2	-9	4	-3	-1
Nc1cc(OC(=O)c2ccco2)nn1S(=O)(=O)c1ccc(F)cc1	-2	-14	98*	-1	-1
Cc1ccccc1CSCC(=O)NCc1ccco1	-1	-16	88*	3	-2
COc1ccc(C(=O)NNC(=S)NC(=O)c2ccco2)cc1	-4	8	31	3	u
COC(=O)c1cc(=O)n(CCc2ccccc2F)c(=Nc2ccc(F)c(Cl)c2)s1	1	122*	-14	-1	-1
SMILES	PP1 counter	CSC inhib	ALR inh	PP5 inh	Calb FLC
O=C(c1ccoc1)N1CCC2(CC1)Oc1ccc(F)cc1C(=O)C21CC(c2cccnc2)=NO1 (stereo not given)	-2	8	7	1	51
O=C(Cn1cnc2c(nnn2-c2cccc(F)c2)c1=O)Nc1ccc2c(c1)OCCO2	-3	-12	38	-1	-8
CCOC(=O)C1=C(C)N[C@@]2(O)c3ccccc3C(=O)[C@@]12O	0	-4	-2	6	9
Cc1nc(NC(=O)c2ccccc2)sc1-c1csc(Nc2ccc(Cl)cc2Cl)n1	5	9	87*	1	7
O=C(c1cc([N+](=O)[O-])cc([N+](=O)[O-])c1)N1CCN(C(=O)c2ccco2)CC1	-8	-2	-18	-3	-13
CCOC(=O)c1cc(NC(=O)c2cccs2)ccc1N1CCOCC1	-7	-4	2	-3	-2
Cc1ccc(S(=O)(=O)NC(=NCC(=O)O)c2ccc(F)cc2)cc1	0	-10	-2	2	-29
COC(=O)C1=C(C)NC(=S)NC1c1ccc(-c2cccc(Cl)c2)o1 (stereo not given)	6	52	1	5	43
N#C/C(=C/Nc1ccccc1)c1ccsc1	-7	3	89*	0	0
O=C(CCC(=O)Nc1ccc(F)cc1)N/N=C/c1ccc(O)cc1	-3	1	99*	0	4
CCCCN(CC)CCNC(=O)c1cc2c(-c3ccc(Cl)cc3)nn(C)c2s1	2	112*	-33	-2	-5
CCOC(=O)c1[nH]c2ccccc2c1NC(=O)CC	-2	-5	x	1	-1
CCOc1cc(/C=C2\N=C(SC(C)C(N)=O)N(c3ccc(OC(F)F)cc3)C2=O)ccc1O (stereo not given)	-1	103*	27	3	14
CC(=O)Nc1nc(=O)c2ccccc2s1	-2	0	13	0	42
O=C(O)c1ccc2c(c1)C(=O)N(c1ccc(Nc3ccccc3)cc1)C2=O	x	-14	98*	x	1
NC(=O)c1cc2n(n1)C(C(F)(F)F)CC(c1ccco1)N2 (stereo not given)	-2	-15	-17	-2	-4
OCCN1CCN(C(=S)NC2CCCC2)CC1	-2	-16	x	0	88*
Cc1ccc(CSc2nc3ccccc3cc2C=O)cc1	4	70	-7	0	11
Cc1ccc(-c2csc3ncnc(SCc4ccc(C(=O)O)cc4)c23)cc1	16*	6	17	3	16
ClCC1=Nc2cccc3cccc(c23)N1	-1	-17	99*	0	-2
Cc1ccc(SCC(=O)NCc2cccnc2)cc1	-15	17	-2	1	-7
Cc1ccc2cc(/C=N/Nc3nc4ccccc4[nH]3)c(Cl)nc2c1	x	x	x	x	7
Cc1cc(C)cc(NC(=O)CSc2ccc(-c3ccccn3)nn2)c1	-2	96*	-1	4	1
Cc1ccc(N2CCC(N3CCN(C)C(CCO)C3)CC2)cc1 (stereo not given)	-3	36	99*	-1	-2
N#Cc1cc(-c2ccccc2)nnc1Sc1ccc(F)cc1	-1	-6	-2	0	-3
SMILES	PP1 counter	CSC inhib	ALR inh	PP5 inh	Calb FLC
Cc1ccc(S(=O)(=O)N2CCC(C(=O)Nc3ccc(C(C)C)cc3)CC2)cc1	4	75*	-3	5	x
CC1CCN(S(=O)(=O)c2cccc(-c3cn4cc(Cl)ccc4n3)c2)CC1	5	5	-18	2	23
CC(=O)C1=C(C)NC(SCC(=O)c2ccc(-c3ccccc3)cc2)=C(C#N)C1c1cccnc1 (stereo not given)	27*	51	-10	0	x
CCn1c(CSc2nc3ccccc3s2)nnc1SCC(=O)c1ccc(O)c(O)c1	3	x	98*	3	105*
COc1ccc(C(=O)NC(C)C2CC3CCC2C3)c(OC)c1 (stereo not given)	1	x	1	-2	8
Cn1cnc2cc(NCc3ccccc3Cl)ccc21	-1	2	90*	0	12
